Assay results taken from PubChem BioAssay (EPA / NIEHS).
Calls of active or inactive are those of the source. How the source made its calls: active means hit-call score of the fitted dose curve at least 0.9, where 1 is the maximum; inactive means score below 0.9.

Experiment: ATG_Oct_MLP_CIS: Attagene CIS-FACTORIAL HepG2 Assay for human Octamer-Binding Transcription Factor (Oct) (AID 2282993)
Settings: HepG2 Attagene cis-factorial Oct reporter, mRNA; actives raise or lower the signal
Method: ATG_CIS is a cell-based, multiplexed-readout assay that uses HepG2, a human liver cell line, with measurements taken at 24 hours after chemical dosing in a 24-well plate.ATG_Oct_MLP_CIS is one of 52 assay component(s) measured or calculated from the ATG_CIS assay. It is designed to make measurements of mRNA induction, a form of inducible reporter, as detected with fluorescence intensity signals by Reverse transcription polymerase chain reaction (RT-PCR) and Capillary electrophoresis technology.Data from the assay component ATG_Oct_MLP_CIS was analyzed into 1 assay endpoint. This assay endpoint, ATG_Oct_MLP_CIS, was analyzed with bidirectional fitting relative to DMSO as the negative control and baseline of activity. Using a type of inducible reporter, measures of mRNA for gain or loss-of-signal activity can be used to understand the reporter gene at the transcription factor-level as they relate to the gene POU2F1. Furthermore, this assay endpoint can be referred to as a primary readout, because this assay has produced multiple assay endpoints where this one serves a reporter gene function. To generalize the intended target to other relatable targets, this assay endpoint is annotated to the dna binding intended target family, where the subfamily is POU domain protein.
Human liver HepG2 cells are transiently transfected with multiple reporter transcription units (MRTUs) in 6-well plates using FuGene 6 reagent (Roche; 3 ml FuGene/1 mg DNA). The MRTU constructs are regulated by a cis-regulating element (promoter). […] A major difference between the CIS and TRANS system is that in CIS activities of endogenous TFs are measured, whereas the TRANS assay evaluates changes in activities of exogenous, chimeric NR-Gal4 proteins. […] At the end of 24 hour incubation, total RNA was isolated using TriZol reagent (Invitrogen). The isolated RNA is then reverse-transcribed using oligo(dT) primer and Mo-MLV reverse transcriptase (Invitrogen) with DNAse I (Ambion) treatment for 30 min. The one-tenth of the produced cDNA was amplified by PCR using Taq DNA polymerase (Invitrogen) and two reporter sequence-specific primers. The PCR products were fluorescently labeled by primer extension with 6-arboxyfluorescein (6-FAM) 5'-labeled reporter sequence-specific primer (2 min at 95 C, 20 s at 68 C and 10 min at 72 C) and these products were digested with 5U of HpaI (New England Biolabs) for 2h at 37 C. The fragments were purified using Qiaquick PCR columns (Qiagen), analyzed on an ABI 3130xL genetic analyzer (Applied Biosystems) with peak positions identified by using a set of X-rhodamine (ROX)-labeled MapMarker1000 molecular weight standards (BioVentures). The raw capillary electrophoresis data was processed using Attagraph software (Attagene).

Structure (SMILES)	AC50	outcome
CC1(C(=O)Nc2ccc(O)c(Cl)c2Cl)CCCCC1	22.2 µM (active)	
C#CCC1=C(C)C(OC(=O)C2C(C=C(C)C)C2(C)C)CC1=O (stereo not given)	44.5 µM (active)	
CCC(=O)Nc1ccc(Cl)c(Cl)c1		inactive
CCc1cccc(CC)c1N(COC)C(=O)CCl	3.21 µM (active)	
CNC(=O)ON=C(C)SC		inactive
O=c1ccc(=O)[nH][nH]1		inactive
CC(COc1ccc(Oc2ccccc2)cc1)Oc1ccccn1 (stereo not given)	13 µM (active)	
CCCSP(=O)(OCC)SCCC		inactive
CCC(=NOC/C=C/Cl)C1=C(O)CC(C2CCOCC2)CC1=O (stereo not given)		inactive
Cc1nn(-c2cc(NS(C)(=O)=O)c(Cl)cc2Cl)c(=O)n1C(F)F		inactive
CCCCSP(=O)(SCCCC)SCCCC	11.8 µM (active)	
Cc1cc(C2CC2)nc(Nc2ccccc2)n1	15.7 µM (active)	
C#CC(C)(C)NC(=O)c1cc(Cl)cc(Cl)c1	30.6 µM (active)	
CCOP(=S)(OCC)SCCSCC		inactive
CCCCOC(=O)[C@@H](C)Oc1ccc(Oc2ccc(C#N)cc2F)cc1		inactive
S=C1NCCN1		inactive
CCc1cccc(C)c1N(C(=O)CCl)C(C)COC (stereo not given)	14.2 µM (active)	
CCOP(=S)(OCC)Oc1cc(C)nc(C(C)C)n1		inactive
CCOC(=O)CC(SP(=O)(OC)OC)C(=O)OCC (stereo not given)		inactive
CN(C)NC(=O)CCC(=O)O		inactive

Structure (SMILES)	AC50	outcome
Nc1c(Cl)cc([N+](=O)[O-])cc1Cl	50 µM (active)	
COP(=O)(OC)SCn1c(=O)oc2cc(Cl)cnc21		inactive
COP(=O)(NC(C)=O)SC (stereo not given)		inactive
CCC(CC)Nc1c([N+](=O)[O-])cc(C)c(C)c1[N+](=O)[O-]		inactive
CCc1cnc(C2=NC(C)(C(C)C)C(=O)N2)c(C(=O)O)c1 (stereo not given)		inactive
CCNc1nc(Cl)nc(NC(C)(C)C#N)n1		inactive
CON=C(C(=O)OC)c1ccccc1CON=C(C)c1cccc(C(F)(F)F)c1	13.5 µM (active)	
COc1cc(OC)nc(Sc2cccc(Cl)c2C(=O)O)n1		inactive
FC(F)C(F)(F)OCC(Cn1cncn1)c1ccc(Cl)cc1Cl (stereo not given)	46.5 µM (active)	
CCOP(=S)(OCC)Oc1ccc([N+](=O)[O-])cc1	50 µM (active)	
C=C(C)[C@H]1Cc2c(ccc3c2O[C@@H]2COc4cc(OC)c(OC)cc4[C@@H]2C3=O)O1	0.0306 µM (active)	
CC(C1CC1)C(O)(Cn1cncn1)c1ccc(Cl)cc1 (stereo not given)		inactive
O=C(O)c1cc(Oc2ccc(C(F)(F)F)cc2Cl)ccc1[N+](=O)[O-]		inactive
CCCOCC(=Nc1ccc(Cl)cc1C(F)(F)F)n1ccnc1		inactive
CCOP(=S)(Oc1cnc(C(C)(C)C)nc1)OC(C)C (stereo not given)	2.06 µM (active)	
N#CSCSC#N		inactive
CCOP(=O)(NC(C)C)Oc1ccc(SC)c(C)c1 (stereo not given)	11.2 µM (active)	
CCOP(=O)(SC(C)CC)N1CCSC1=O (stereo not given)		inactive
C[Si](Cn1cncn1)(c1ccc(F)cc1)c1ccc(F)cc1	39.1 µM (active)	
O=[N+]([O-])c1cc(C(F)(F)F)c(Cl)c([N+](=O)[O-])c1Nc1ncc(C(F)(F)F)cc1Cl		inactive
